A number with no mark means an inactive call. Records with an inconclusive call do not appear. Active and inactive are the calls of the source. Unless noted, calls follow the shape of the full dose curve.

Assay [1] is described as follows: qHTS assay to identify small molecule agonists of the sonic hedgehog signaling (Shh) pathway (AID 1259368).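 Also: NIH/3T3-derived 3T3Gli1-Luc cells carrying a stable Gli1-driven firefly luciferase reporter; series mostly up to about 92 µM; nearly all actives have a fitted effect of over 15% in size.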 The essentials: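 Cells of a mouse NIH/3T3 clone stably expressing luciferase under the Gli1 transcriptional response element are exposed to test chemicals for 24 hr at 37 C. Pathway activation is detected as a rise in luminescence.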
In general terms: qHTS replaces the single test concentration by a dilution series.

A short description of assay [2]: qHTS assay to identify small molecule antagonists of the sonic hedgehog signaling (Shh) pathway (AID 1259369). Also: nearly all actives have a fitted effect of over 45% in size. In short, it runs like this:
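Cells are plated and held 4hr at 37 C, compounds (DMSO) are pinned in, conditioned medium is added to stimulate the pathway, and after 24hr luciferase reagent is added for 30min before luminescence is read.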

The target of assay [3] is Estrogen receptor beta (Homo sapiens) (UniProt Q92731). As to the kind of experiment: qHTS assay to identify small molecule antagonists of the estrogen receptor beta (ER-beta) signaling pathway (AID 1259378; active = well fitted inhibition curve with a large enough effect in the signal ratio in the repeat runs, not every such curve was filed as active; the % refers to the signal ratio). The essentials: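 ER-beta-UAS-bla HEK293T cells in 2% charcoal-stripped FBS medium treated with compound plus 1nM final 17-beta-estradiol for 16 hr at 37C. Beta-lactamase reporter read by FRET substrate fluorescence after 2 hours at room temperature.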

The nature of assay [4]: qHTS assay to identify small molecule agonists of the androgen receptor (AR) signaling pathway in the presence of an antagonist - cell viability counter screen (AID 1259379; active = well fitted curve in the direction sought with a large enough effect in the repeat runs; an effect the other way counts as inactive or inconclusive; also: nearly all actives have a fitted effect of over 25% in size; also: potency is read from the fitted curve at half-maximal effect;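 as to activity change, negative = cytotoxicity: MDA-kb2 human breast cancer cells carrying an MMTV luciferase reporter; series mostly up to about 92 µM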). In short, it runs like this: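 Cytotoxicity is assessed by CellTiter-Fluor in MDA-kb2 cells carrying an MMTV-driven luciferase reporter. Cells receive 3.0uM nilutamide plus compounds at 15 concentrations and incubate 16 hr at 37C without CO2 before fluorescence reading.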

Assay [5] can be described thus: qHTS assay to identify small molecule agonists of the estrogen receptor beta (ER-beta) signaling pathway - cell viability counter screen (AID 1259380; active = well fitted curve in the direction sought with a large enough effect in the repeat runs; an effect the other way counts as inactive or inconclusive; also: nearly all actives have a fitted effect of over 30% in size). In short, it runs like this: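 Cytotoxicity is measured in parallel with the reporter screen: after 16 hr compound exposure at 37C and a 2 hr LiveBLAzer step, CellTiter-Glo is added to the same ER-beta-UAS-bla HEK293T wells and luminescence read after 30 min.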

Assay [6] in a line: qHTS assay to identify small molecule antagonists of the estrogen receptor beta (ER-beta) signaling pathway - cell viability counter screen (AID 1259382; active = well fitted curve in the direction sought with a large enough effect in the repeat runs; an effect the other way counts as inactive or inconclusive; also: series mostly up to about 92 µM; nearly all actives have a fitted effect of over 55% in size). In short, it runs like this:
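Cytotoxicity counter screen multiplexed with the beta-lactamase antagonist assay: GripTite HEK293T ER-beta-bla cells were treated 16 hr with test chemicals in the presence of 1nM 17-beta-estradiol, and viability was measured by CellTiter-Glo.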

The nature of assay [7]: qHTS assay to identify small molecule agonists or antagonists of the thyroid stimulating hormone receptor (TSHR) signaling pathway - wild type cell line counter screen (AID 1259384). The essentials:
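Wild-type Hek293 cells, 800/well, 18 h at 37C, then compound with Ro20-1724 for 30 min RT. cAMP by HTRF (cAMP-d2/anti-cAMP cryptate), 1 h RT, fluorescence read. 15 concentrations, triplicates.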

Assay [8] concerns the target Androgen receptor (Homo sapiens) (UniProt P10275). As to the kind of experiment: qHTS assay to identify small molecule agonists of the androgen receptor (AR) signaling pathway in the presence of an antagonist (AID 1259381). Also: nearly all actives have a fitted effect of over 15% in size. The essentials:
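Agonist-mode confirmation screen: human MDA-kb2 cells stably expressing luciferase under an MMTV promoter bearing AR and GR response elements, co-treated with 3.0uM nilutamide (final). Luminescence measured after 16hr compound incubation.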

Assay [9] has as its target Estrogen receptor (Homo sapiens) (UniProt P03372). The assay can be described thus: qHTS assay to identify small molecule agonists of the estrogen receptor alpha (ER-alpha) signaling pathway in the presence of an antagonist (AID 1259383). Also: top concentration of the series differs between compounds; nearly all actives have a fitted effect of over 15% in size. The essentials:
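Agonist-mode confirmation in the presence of the ER antagonist ICI-182,780 at 10.0nM final. Breast-derived VM7Luc4E2 reporter cells were exposed to compounds for 22hr, and ERE-driven luciferase was quantified by luminescence.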

The target in assay [10] is Estrogen receptor beta (Homo sapiens) (UniProt Q92731). As to the kind of experiment: qHTS assay to identify small molecule agonists of the estrogen receptor beta (ER-beta) signaling pathway (AID 1259377; active = well fitted activation curve with a large enough effect in the signal ratio in the repeat runs, not every such curve was filed as active; the % refers to the signal ratio). In short, it runs like this: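 qHTS in ER-beta-UAS-bla HEK293T cells: 6 hr settling, then 16 hr compound at 37C, then LiveBLAzer substrate 2 h at RT before fluorescence reading.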
% is scaled to controls: 0 for no effect and ±100 for the full control effect.

Sequence of Estrogen receptor beta (Homo sapiens) (Q92731 whole entry, looked up): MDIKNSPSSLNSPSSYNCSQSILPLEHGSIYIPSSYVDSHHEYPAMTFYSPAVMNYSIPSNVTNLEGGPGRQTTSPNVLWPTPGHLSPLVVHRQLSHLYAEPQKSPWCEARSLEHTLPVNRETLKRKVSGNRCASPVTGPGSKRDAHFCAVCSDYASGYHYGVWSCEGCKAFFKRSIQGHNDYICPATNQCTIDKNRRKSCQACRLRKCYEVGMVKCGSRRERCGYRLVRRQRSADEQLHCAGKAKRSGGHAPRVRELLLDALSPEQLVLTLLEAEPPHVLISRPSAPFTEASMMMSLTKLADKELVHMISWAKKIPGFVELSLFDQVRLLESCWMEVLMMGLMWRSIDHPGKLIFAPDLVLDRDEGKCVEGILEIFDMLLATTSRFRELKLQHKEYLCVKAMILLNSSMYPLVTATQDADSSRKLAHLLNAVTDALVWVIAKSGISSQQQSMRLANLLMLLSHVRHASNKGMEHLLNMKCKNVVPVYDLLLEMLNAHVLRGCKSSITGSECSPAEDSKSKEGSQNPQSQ
Sequence of Estrogen receptor (Homo sapiens) (P03372 whole entry, looked up): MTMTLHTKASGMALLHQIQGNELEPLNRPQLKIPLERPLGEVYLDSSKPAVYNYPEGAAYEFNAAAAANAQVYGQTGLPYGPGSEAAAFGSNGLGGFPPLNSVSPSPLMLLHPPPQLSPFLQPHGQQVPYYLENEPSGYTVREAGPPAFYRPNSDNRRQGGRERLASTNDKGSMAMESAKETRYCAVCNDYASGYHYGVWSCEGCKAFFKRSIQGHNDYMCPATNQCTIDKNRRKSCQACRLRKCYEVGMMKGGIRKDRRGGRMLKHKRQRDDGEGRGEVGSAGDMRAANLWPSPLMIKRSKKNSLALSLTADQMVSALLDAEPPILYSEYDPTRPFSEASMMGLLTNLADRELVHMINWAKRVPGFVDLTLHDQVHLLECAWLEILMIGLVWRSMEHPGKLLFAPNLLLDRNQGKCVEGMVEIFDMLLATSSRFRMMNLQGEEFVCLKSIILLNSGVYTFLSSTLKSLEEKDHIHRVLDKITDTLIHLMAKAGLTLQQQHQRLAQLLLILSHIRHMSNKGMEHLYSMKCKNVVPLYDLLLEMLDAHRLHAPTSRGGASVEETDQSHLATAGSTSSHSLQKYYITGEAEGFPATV
Sequence of Androgen receptor (Homo sapiens) (P10275 whole entry, looked up): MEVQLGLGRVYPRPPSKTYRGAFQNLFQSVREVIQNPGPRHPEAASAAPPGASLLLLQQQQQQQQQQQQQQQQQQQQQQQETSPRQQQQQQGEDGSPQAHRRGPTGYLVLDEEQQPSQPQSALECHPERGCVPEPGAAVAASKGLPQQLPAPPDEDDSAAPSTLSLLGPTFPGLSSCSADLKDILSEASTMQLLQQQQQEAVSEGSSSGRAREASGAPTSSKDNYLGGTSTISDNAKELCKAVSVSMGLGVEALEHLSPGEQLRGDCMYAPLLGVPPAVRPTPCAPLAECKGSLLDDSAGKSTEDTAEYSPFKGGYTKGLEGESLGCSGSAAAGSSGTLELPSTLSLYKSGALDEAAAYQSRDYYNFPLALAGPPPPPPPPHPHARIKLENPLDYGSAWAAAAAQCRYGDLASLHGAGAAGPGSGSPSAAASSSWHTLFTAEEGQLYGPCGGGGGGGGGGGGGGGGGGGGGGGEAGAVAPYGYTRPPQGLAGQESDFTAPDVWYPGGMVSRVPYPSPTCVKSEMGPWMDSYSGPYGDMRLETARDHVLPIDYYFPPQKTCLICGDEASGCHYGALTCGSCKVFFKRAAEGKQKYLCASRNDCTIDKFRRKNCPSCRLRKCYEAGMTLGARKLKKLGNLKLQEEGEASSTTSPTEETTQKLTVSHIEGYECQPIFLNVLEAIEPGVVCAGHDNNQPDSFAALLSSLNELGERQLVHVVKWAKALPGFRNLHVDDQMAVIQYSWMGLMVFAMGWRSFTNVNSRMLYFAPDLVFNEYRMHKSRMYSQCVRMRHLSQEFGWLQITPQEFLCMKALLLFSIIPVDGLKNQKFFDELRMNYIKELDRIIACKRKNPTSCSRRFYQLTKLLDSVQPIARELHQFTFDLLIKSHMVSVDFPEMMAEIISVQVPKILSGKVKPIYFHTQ

Turning to `O=C1CC(c2ccc(Cl)cc2)CC(=O)N1`, the call in assay [1], in assay [3], in [6] and in assay [7] was inactive. Further, the Potency entry in [2], in assay [4] and in [5] was “inactive” each time.

`N[C@@H](CCC(=O)Nc1ccc([N+](=O)[O-])cc1)C(=O)O`: the molecule was called inactive in assay [1], in assay [3], in [6], in assay [9] and in assay [7]. For the same molecule, the Potency result in [2], in [5] and in assay [8] was “inactive” throughout. Also, the Potency in assay [4] is 48.6 µM (active).

With `O=C(/N=N/C(=O)OCc1ccccc1)OCc1ccccc1`, the result in [1], in [6], in assay [9] and in assay [7] was inactive. For the same molecule, the Potency entry in [2], in assay [10] and in [4] was “inactive” throughout.

Take `O=C(O)c1ccc(Cl)cc1Cl`: the molecule was called inactive in assay [1], in assay [6] and in assay [9]. Further, the Potency entry in assay [2], in assay [10], in assay [4] and in assay [5] was “inactive” in each case.

`N#Cc1ccc(C(=O)O)cc1`: the molecule was classed as inactive in [1], in assay [3] and in [6]. Besides, the Potency entry in assay [2], in [4], in assay [5] and in assay [8] was “inactive” each time.

`O=S(=O)(O)c1cc(O)c2ccc(Nc3ccccc3)cc2c1`: the molecule was classed as inactive in assay [1], in assay [6] and in assay [9]. The Potency entry in [2], in [10] and in assay [4] was “inactive” in each case.

Regarding `C#CC(C)N(C)C(=O)Nc1ccc(Cl)cc1` (stereo not given), the call in assay [1] and in assay [6] was inactive. Further, the Potency result in assay [2], in assay [10], in assay [4] and in assay [8] was “inactive” throughout.

Consider `CC(C)N(c1ccccc1)C(C)C`, for which the molecule was classed as inactive in assay [1], in assay [3] and in assay [6]. The Potency result in assay [2], in assay [4] and in assay [5] was “inactive” throughout.

Take `CC(C)=O`: the molecule was classed as inactive in assay [1], in assay [3], in [6], in [9] and in assay [7]. Moreover, the Potency entry in assay [2], in [4], in [5] and in assay [8] was “inactive” in each case.

Consider `CCOC(=O)[C@H](CCc1ccccc1)N[C@@H](C)C(=O)N1C(=O)N(C)C[C@H]1C(=O)O`, for which the outcome in assay [1], in assay [3], in assay [6], in assay [9] and in [7] was inactive. The Potency entry in assay [2], in [4] and in [5] was “inactive” throughout.

For the molecule `CC(=O)OC(C)OC(=O)C(C)c1ccc(-c2ccccc2)c(F)c1` (stereo not given), the result in assay [1], in [3], in assay [6], in assay [9] and in assay [7] was inactive. Also, the Potency result in [2], in assay [4], in assay [5] and in assay [8] was “inactive” each time.

With `CCCCCCCCSCC`, the molecule was called inactive in assay [1], in assay [3], in [6], in assay [9] and in assay [7]. The Potency entry in assay [2], in [4] and in assay [5] was “inactive” throughout.

As for `CCn1ccc(NS(=O)(=O)c2ccc(N)cc2)nc1=O`, the call in [1], in assay [6], in assay [9] and in [7] was inactive. Besides, the Potency result in assay [2], in [10], in [4] and in assay [5] was “inactive” each time.

In the case of `O=C(CS(=O)Cc1ccco1)NC/C=C\COc1cc(CN2CCCCC2)ccn1` (stereo not given), the outcome in [1], in assay [3], in assay [6], in [9] and in assay [7] was inactive. Besides, the Potency result in assay [2], in assay [4] and in assay [5] was “inactive” throughout.

Regarding `CC(=O)NCc1c(I)c(NC(C)=O)c(I)c(C(=O)O)c1I`, the result in assay [1], in assay [3], in assay [6] and in assay [7] was inactive. In addition, the Potency entry in [2], in assay [4], in [5] and in [8] was “inactive” each time.

On to `O=C(Nc1ccc(Cl)c(Cl)c1)C1CC1`, for which the molecule was classed as inactive in assay [1], in assay [3], in assay [6] and in assay [9]. The Potency result in assay [2], in assay [4], in [5] and in [8] was “inactive” each time.

As for `CCOc1cc([N+](=O)[O-])c(OCC)cc1N1CCOCC1`, the molecule was classed as inactive in [1], in [6], in [9] and in assay [7]. Also, the Potency result in [2], in assay [10] and in assay [5] was “inactive” each time.

As for `CNS(=O)(=O)CCc1ccc2[nH]cc(C3CCN(C)CC3)c2c1`, the call in assay [1], in [3], in [6] and in assay [7] was inactive. Further, the Potency entry in assay [2], in assay [4] and in [5] was “inactive” each time.

On to `BrCc1cccc(Oc2ccccc2)c1`, for which the molecule was called inactive in assay [1], in assay [3], in assay [6] and in [7]. Besides, the Potency entry in assay [2], in [4], in assay [5] and in assay [8] was “inactive” each time.

Regarding `CCCCCCCC/C=C\CCCCCCCC(=O)OCCCC`, the activity change in [1] was -0.497% [at 18.9 µM]. The activity change, negative = inhibition in assay [2] is 17.1% [at 19 µM]. Besides, the activation is -0.0077% [at 19 µM] in assay [10] and 0.165% [at 19 µM] in assay [9]. The activity change, negative = cytotoxicity in [4] is 0.614% [at 19 µM]; in assay [5] it was -6.74% [at 19 µM]; in assay [6], -4.71% [at 19 µM]. The cAMP activity change in assay [7] was -3.23% [at 18.9 µM].

As for `COCCOCCOCCOCCO`, the result in [1], in [6] and in [7] was inactive. The Potency result in [2], in assay [10], in [4] and in [8] was “inactive” each time.

For the molecule `NNc1nnc(NN)c2ccccc12`, the outcome in assay [1], in assay [6] and in assay [7] was inactive. The Potency result in [2], in [10] and in [4] was “inactive” each time.

As to `CC(=O)CCCCn1c(=O)c2c(ncn2C)n(C)c1=O`, the outcome in [1], in assay [6], in assay [9] and in assay [7] was inactive. The Potency entry in [2], in assay [10], in [4] and in assay [5] was “inactive” in each case.

As to `O=S(=O)(O)CCN1CCN(CCO)CC1`, the result in [1], in [6] and in assay [7] was inactive. Further, the Potency result in assay [2], in assay [10], in [4] and in assay [5] was “inactive” throughout.

Take `CN1CCN(CC(=O)N2c3ccccc3C(=O)Nc3cccnc32)CC1`: in assay [1], the activity change was 0.176% [at 8.39 µM]. Moreover, the activity change, negative = inhibition in assay [2] is 12.8% [at 8.39 µM]. Moreover, the activity, negative = inhibition in assay [3] was 0.518% [at 8.39 µM]. In addition, the activity change, negative = cytotoxicity was -6.25% [at 8.39 µM] in assay [4], 5.53% [at 8.39 µM] in [5] and 9.64% [at 8.39 µM] in assay [6]. In assay [9], the activation is 0.843% [at 8.39 µM].

Turning to `Nc1nnc(-c2cccc(Cl)c2Cl)c(N)n1`, the outcome in assay [1], in [6] and in assay [7] was inactive. The Potency result in assay [2], in assay [10], in assay [4] and in [5] was “inactive” throughout.

On to `OCCCCC(O)CO` (stereo not given), for which the result in assay [1], in assay [3], in assay [6] and in assay [7] was inactive. For the same molecule, the Potency entry in assay [2], in [4] and in assay [5] was “inactive” throughout.

Consider `O=C(OCc1ccccc1)C(=O)OCc1ccccc1`, for which the molecule was called inactive in assay [1], in assay [3], in assay [6] and in assay [7]. Also, the Potency entry in assay [2], in [4], in assay [5] and in assay [8] was “inactive” throughout.

On to `O=S(O)(O)=S`, for which, in assay [1], the activity change was -0.163% [at 8.39 µM]. The activity change, negative = inhibition in assay [2] was 0.751% [at 8.39 µM]. Besides, the activity, negative = inhibition in assay [3] is 6.44% [at 8.39 µM]. Besides, the figures for the activity change, negative = cytotoxicity in assay [4], in [5] and in assay [6] were 1.18% [at 8.39 µM], -9.09% [at 8.39 µM] and 4.48% [at 8.39 µM], respectively. Further, the cAMP activity change in assay [7] is 0.958% [at 8.39 µM].

Values taken from PubChem BioAssay (Tox21).
